HepG2 tox = qHTS for Inhibitors of TGF-b: Cytotox Counterscreen | HepG2 CAGA-GFP viability, ATP luminescence, 18 h | Potency, µM (titrated, usually from 46.1 µM), for the others: at the highest dose activity change, negative = cytotoxicity, hits mostly cytotoxic | 410,000 compounds, 0.76% hits | AID 588856, 2011; also: potency is read from the fitted curve at half-maximal effect
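CellTiter-Glo luminescence gave cytotoxicity after 18 hours at 37 degrees C. The cells were HepG2 CAGA-GFP in 1% FBS DMEM, stimulated with 500 pg/mL TGF-beta after compound addition. %Activity was normalised to no-cell wells (complete cell-killing) and DMSO (no toxicity), and curves were fitted and classified.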
DT40 TDP1 no CPT = qHTS for Inhibitors of human tyrosyl-DNA phosphodiesterase 1 (TDP1): qHTS in cells in absence of CPT. 420,000 compounds, 15% hits. Potency, µM (top dose mostly 46.2 µM), for inactives: top-dose activity change, negative = growth inhibition, hits mostly inhibitors. DT40 Tdp1-/- hTDP1 cells, no CPT, ATP luminescence, 48 h; also: potency is read from the fitted curve at half-maximal effect; % is scaled to controls: 0 for no effect and ±100 for the full control effect; nearly all actives have a fitted effect of over 55% in size
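No-CPT arm: Tdp1-/-;hTDP1 DT40 cells (400/well) plus compounds, incubated ≥48 hr at 37 °C. Readout CellTiter-Glo luminescence.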
TGFb inhibitor = qHTS for Inhibitors of TGF-b | HepG2 CAGA-GFP TGF-b/SMAD3 reporter, GFP fluorescence, 18 h; TGF-beta stimulated, 500 pg/mL final | Potency, µM (highest dose often 46.1 µM), for inactives: at the top dose activity, negative = inhibition, most hits filed as inhibitors | 410,000 compounds, 1.2% hits; also: potency is read from the fitted curve at half-maximal effect; % is scaled to controls: 0 for no effect and ±100 for the full control effect; nearly all actives have a fitted effect of over 65% in size
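Cell-based qHTS in HEPG2 carrying a CAGA-GFP Smad reporter; compounds added before 500 pg/mL final TGF-beta, 18 h incubation at 37 degrees C, GFP fluorescence quantified per cell by imaging cytometry.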
TDP1 cell CPT = qHTS for Inhibitors of human tyrosyl-DNA phosphodiesterase 1 (TDP1): qHTS in cells in presence of CPT; chicken DT40 Tdp1-/-;hTDP1 cells + 20 nM CPT, ATP luminescence, 48 h; Potency, µM (titrated, usually from 46.2 µM), without a hit: at the highest dose activity change, negative = growth inhibition, hits mostly inhibitors; 420,000 compounds, 12% hits; AID 686979, 2013; also: potency is read from the fitted curve at half-maximal effect; % is scaled to controls: 0 for no effect and ±100 for the full control effect; nearly all actives have a fitted effect of over 55% in size
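Chicken DT40 Tdp1-/- cells complemented with human TDP1, 400 cells/well, exposed to compounds plus 20 nM camptothecin for at least 48 h at 37 C; viability read as ATP content by CellTiter-Glo luminescence.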
IL-1B inflam inh = qHTS for Inhibitors of Inflammasome Signaling: IL-1-beta AlphaLISA Primary Screen; AID 743279, 2014; THP-1 LPS/ATP IL-1B secretion, AlphaLISA, 16 h; hits give low values; 360,000 compounds, 4.7% hits; activity change, % at 57.5 µM; in the data active = activity change below about -50%; inconclusive = mostly about -30% to -49%; also: % is scaled to controls: 0 for no effect and ±100 for the full control effect
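THP-1 cells pretreated 1 hr with compounds (up to 57.5 uM final), then stimulated with LPS (250 ng/mL final) plus ATP (1.25 mM final); secreted IL-1B measured by AlphaLISA after 16 hr, decreased signal indicating inhibition.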
S-ASM inh = Inhibitors of Secretory Acid Sphingomyelinase (S-ASM): qHTS; Sphingomyelin phosphodiesterase (Homo sapiens), P17405; placental ASM, HMU-PC fluorogenic substrate, 60 min; 340,000 compounds, 0.006% hits; Potency, µM (doses to about 57.5 µM), without a hit: at the highest dose activity change, negative = inhibition, usual class: inhibitors; also: potency is read from the fitted curve at half-maximal effect
Target sequence (P17405 47-631 limits assumed): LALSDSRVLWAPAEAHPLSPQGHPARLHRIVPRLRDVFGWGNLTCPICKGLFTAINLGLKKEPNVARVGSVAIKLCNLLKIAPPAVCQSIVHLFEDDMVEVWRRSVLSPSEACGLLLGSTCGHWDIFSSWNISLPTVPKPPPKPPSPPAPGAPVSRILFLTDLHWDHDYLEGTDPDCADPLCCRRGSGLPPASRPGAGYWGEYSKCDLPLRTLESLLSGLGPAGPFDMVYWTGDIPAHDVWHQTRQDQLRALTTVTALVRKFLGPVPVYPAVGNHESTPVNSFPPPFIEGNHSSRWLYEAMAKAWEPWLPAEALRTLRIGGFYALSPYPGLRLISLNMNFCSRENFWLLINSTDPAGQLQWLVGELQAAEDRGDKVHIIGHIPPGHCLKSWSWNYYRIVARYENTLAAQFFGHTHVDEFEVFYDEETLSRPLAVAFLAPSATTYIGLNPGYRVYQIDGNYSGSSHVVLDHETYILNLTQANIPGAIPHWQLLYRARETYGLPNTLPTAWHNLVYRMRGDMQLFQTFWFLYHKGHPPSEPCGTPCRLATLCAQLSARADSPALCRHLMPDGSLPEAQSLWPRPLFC
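Human placenta-derived ASM enzyme was preincubated with compound for 10 minutes at room temperature, then given fluorogenic substrate HMU-PC0 (9 uM final) for 60 minutes at 37 °C; a pH 10 stop preceded fluorescence reading at Ex 386/Em 447 nm.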
An asterisk follows results filed as active; ! = a repeat was not active; [ ] = remark or other dose. Only some compounds are listed: those with a hit (about 19% of all), similar ones and a draw of the others. Unless noted, calls follow the shape of the dose curve; as a rule, active = well fitted curve in the direction sought with a large enough effect; inconclusive = small, poorly fitted or top-dose-only effect, or another doubt; inactive = no such curve, though single readings can be large; an effect the other way counts as inactive or inconclusive.

`Cc1cc(NC(=O)C(Cl)c2ccccc2)no1` (stereo not drawn) gave HepG2 tox 0%, DT40 TDP1 no CPT inconclusive, TGFb inhibitor -11%, TDP1 cell CPT 7.3µM*, IL-1B inflam inh -83* and S-ASM inh 1%.
For CCc1nc2c(OCCOc3ccc(F)cc3)cccn2c1N(C)C(=O)c1cccs1 the results were HepG2 tox -7%, DT40 TDP1 no CPT 10µM*, TGFb inhibitor -10%, TDP1 cell CPT 18µM* and IL-1B inflam inh -24.
Screening Cc1ccc(S(=O)(=O)N(CC(O)Cn2c3ccccc3c3ccccc32)c2cccc(C(N)=O)c2)cc1 (stereo not drawn) returned HepG2 tox 11µM* and TGFb inhibitor 10µM*.
For CCCCCCCCCCCC[n+]1ccc(C)c2ccccc21 the results were HepG2 tox -30%, DT40 TDP1 no CPT 2µM*, TGFb inhibitor inconclusive and TDP1 cell CPT 2µM*.
Screening C=CC[C@H](CC(=O)N(CCO)Cc1ccccc1)C(=O)N[C@H](COC(=O)[C@H](CC=C)CC(=O)OC(C)(C)C)Cc1ccccc1 returned HepG2 tox 1%, DT40 TDP1 no CPT 21µM*, TGFb inhibitor inconclusive, TDP1 cell CPT 23µM*, IL-1B inflam inh -27 and S-ASM inh 1%.
COC(=O)[C@@]12C[C@@H](CC(=O)NCC3CCCCC3)C(=O)N(Cc3ccc4c(c3)OCO4)C1=CCC(C)(C)C2 was read as DT40 TDP1 no CPT inconclusive, TDP1 cell CPT inconclusive and IL-1B inflam inh -54*.
Screening CC(C)CN(C(=O)C1CCCO1)C1CCS(=O)(=O)C1 (stereo not drawn) returned HepG2 tox -34%, DT40 TDP1 no CPT -9%, TGFb inhibitor 0%, TDP1 cell CPT -6%, IL-1B inflam inh 0 and S-ASM inh 3%.
CCN(Cc1ccccc1)S(=O)(=O)c1cc(C(=O)c2c(N)n(C)c(=O)n(C)c2=O)ccc1OC was read as HepG2 tox 4%, DT40 TDP1 no CPT 29µM*, TGFb inhibitor -33%, TDP1 cell CPT inconclusive, IL-1B inflam inh -2 and S-ASM inh -2%.
COc1ccc(N(C(C)=O)c2nc3ccccc3[nH]2)cc1 was read as HepG2 tox -4%, DT40 TDP1 no CPT inconclusive, TGFb inhibitor 2%, TDP1 cell CPT 0%, IL-1B inflam inh -11 and S-ASM inh 2%.
`c1ccc(Cc2nnc3n2N=C(c2ccccc2)CS3)cc1` gave HepG2 tox -20%, DT40 TDP1 no CPT -31%, TGFb inhibitor -13%, TDP1 cell CPT -13%, IL-1B inflam inh -10 and S-ASM inh -2%.
Screening Cc1nn(C)cc1CN(C)Cc1c(C(=O)N(C)Cc2ccccc2)nc2ccccn12 returned HepG2 tox 0%, DT40 TDP1 no CPT inconclusive, TGFb inhibitor 8%, TDP1 cell CPT inconclusive, IL-1B inflam inh 18 and S-ASM inh 4%.
CCCCNC(=O)C1(C)CCCCN1C(=O)c1cncc(Br)c1 (stereo not drawn) was read as HepG2 tox -5%, DT40 TDP1 no CPT -7%, TGFb inhibitor 9%, TDP1 cell CPT -21% and IL-1B inflam inh 9.
For CC(C)(C)c1ccc(-c2nc(SCC(=O)Nc3ccc(Cl)cc3)[nH]c(=O)c2C#N)cc1 the results were HepG2 tox -103%, DT40 TDP1 no CPT -5%, TGFb inhibitor inconclusive and TDP1 cell CPT -24%.
For COc1cc(C2CC(=O)c3c([nH]c(C(=O)OC4CCCCC4)c3C)C2)cc(OC)c1OC (stereo not drawn) the results were HepG2 tox -8%, DT40 TDP1 no CPT 2.1µM*, TGFb inhibitor -14% and TDP1 cell CPT 1.8µM*.

Source: PubChem BioAssay (National Center for Advancing Translational Sciences (NCATS))
